# A selection: hits, their analogues and other compounds. The true share with any hit is near 11%.
# Autophagy mod: autophagy modulators in MEF cells, primary screen, imaging, high-content, MEF GFP-LC3. 190,000 compounds, 0.98% hits. calls only at 10 µM (by protocol). MEF GFP-LC3 puncta imaging; test concentration mostly 10 µM;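 active = percentage of spot-positive cells more than 3 SD above its plate mean, without a fluorescence outlier flag or 80% toxicity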
# Ins promoter up: insulin promoter activators in MIN6 cells, imaging, high-content screening, mouse beta cells | MIN6 insulin promoter-GFP reporter; hits give high values | z-score at 5 µM | 190,000 compounds, 0.3% hits | AID 1625, 2009;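 active = z-score above 3 at 5 µM with at least 500 cells counted in the well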
# Lmaj promast: Leishmania major promastigote growth inhibition, primary screen. Leishmania major promastigotes, resazurin fluorescence viability. inhibition, % at 10 µM. 200,000 compounds, 9% hits. AID 1063, 2008; in the data active = inhibition above about 50%;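 note: promastigotes grown with compound for 44 hours at 28 °C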
# Insulin prom inh: inhibitors of insulin promoter-driven GFP, primary screen, imaging, TRM-6 cells (human fetal islet line), eGFP reporter, cell count. inhibition, % at 2 µM. reporter expression induced with tamoxifen. 130,000 compounds, 0.9% hits;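 active = inhibition above the mean plus 3 SD, with well images judged a real hit on visual review, cut at about 60% in these data, passing the limit was not always enough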
# WT yeast gro inh: growth inhibition of WT strain, primary screen, mitochondrial fusion inhibitor project, WT and mutant strains, chemical genetic; inhibition, % at 10 µM; 190,000 compounds, 2.1% hits; mitochondrial fusion phenotypic screen; AID 1362, 2008; in the data active = inhibition above about 58%; tested in S. cerevisiae
# A number is an active result; – = inactive; · = not tested or not shown; + = active, no number.
SMILES,Autophagy mod,Ins promoter up,Lmaj promast,Insulin prom inh,WT yeast gro inh
CCOC(=O)N1CCN(CC(O)COCc2ccccc2)CC1 (stereo not given),–,–,66,–,–
Cc1cc(C)c(S(=O)(=O)N2CCN(c3ccc([N+](=O)[O-])c(-n4nc(C)cc4C)c3)CC2)c(C)c1,–,–,59,–,–
COc1cc(/C=C(\C#N)c2nc3ccc(C)cc3[nH]2)cc([N+](=O)[O-])c1O,–,–,–,·,–
Cn1c(=NC(=O)CN2C(=O)C3CC=CCC3C2=O)sc2ccccc21 (stereo not given),–,–,98.7,–,–
O=C(C[n+]1cccc(O)c1)Nc1ccc(Br)cc1,–,–,–,·,–
O=C(/C=C/c1cccc([N+](=O)[O-])c1)N1CCOCC1,–,–,–,–,–
COc1cccc(-c2nn(-c3ccccc3)cc2/C=C(/NC(=O)c2ccccc2)C(=O)O)c1,·,–,·,·,·
O=C(Nc1ccccc1)c1sccc1Oc1ccc([N+](=O)[O-])cc1F,–,–,84.0,–,–
Cc1ccc(SC(C)C(=O)Nc2ccccc2-c2ccccc2)cc1 (stereo not given),–,·,–,–,78.3
CCn1cc(C2CC(=O)NC2=O)c2ccccc21 (stereo not given),·,–,·,·,·
S=c1[nH]nc(-c2cc3ccccc3o2)n1Cc1ccccc1,–,·,–,–,65
O=[N+]([O-])c1ccccc1/C=C/C=N/n1c(-c2ccccc2F)n[nH]c1=S,·,–,·,·,·
CC(C)NC(=O)COC(=O)CNC(=O)c1cc(Cl)cc([N+](=O)[O-])c1,–,–,–,·,–
O=C(Nc1ccc2c(c1)CCC2)c1cnn2c1NC(c1ccco1)CC2C(F)(F)F (stereo not given),+,–,–,–,–
O=C(CCn1ccnc1)Nc1ccc2ccccc2c1,–,–,73.9,·,–
COc1ccc(NS(=O)(=O)c2cccc(NC(=O)NC3CCCCC3)c2)cc1,–,–,99,–,–
CC1(C)Cn2c(nc(=O)c3c2NCN(CCc2ccccc2)C3)S1,–,–,–,·,–
S=C(NCCCN1CCOCC1)Nc1ccc(Cl)c(Cl)c1,–,–,94.6,–,–
O=c1cc2c(nn1Cc1ccccc1Cl)-c1ccccc1CC2,–,–,–,·,69
CCN(c1cccc(C)c1)S(=O)(=O)c1ccc2c3c(cccc13)C(=O)N2,–,·,98.9,–,–
COC(=O)Cn1cc(/C=N/NC(=O)COc2cccc3cccnc23)c2ccccc21,–,–,–,·,–
Cc1nn(-c2ccccc2)c(C)c1/C=N/NC(=O)c1cc(C23CC4CC(CC(C4)C2)C3)[nH]n1,–,–,91,–,–
CCOc1ccccc1CN1CCN(C2CCOCC2)CC1CCO (stereo not given),–,–,–,·,–
Cc1nn(C)cc1/C=C/C(=O)c1cccs1,–,·,–,–,–
O=C(O)C1C2C=CC(C2)C1C(=O)N1CCN(C/C=C/c2ccccc2)CC1 (stereo not given),–,–,88,–,–
SMILES,Autophagy mod,Ins promoter up,Lmaj promast,Insulin prom inh,WT yeast gro inh
COc1ccc(C(=O)Nc2ccc(Cl)cc2C(=O)NCCN2CCOCC2)cc1,–,–,–,–,70.8
CS(=O)(=O)NCCCNc1ccc(C(F)(F)F)cc1[N+](=O)[O-],·,–,·,·,·
CN(C)c1ccc(/C=N/NC(=O)CN2CCN(c3ccc(F)cc3)CC2)cc1,–,–,–,–,–
Clc1cccc(Cl)c1Cn1c(-c2cccnc2Cl)nc2ccccc21,–,–,76.1,·,–
O=P(OC1CCCCC1)(OC1CCCCC1)C(O)c1c(Cl)cccc1Cl (stereo not given),–,–,53,–,71
O=C(NN=C1CCCCCCCCCCC1)c1ccncc1,–,–,–,–,–
Cc1ccc(S(=O)(=O)c2nnn3c2nc(N2CCCCC2)c2ccccc23)cc1,–,–,62,–,–
O=C(O)c1cc2n(n1)CCN(Cc1ccccc1Cl)C2=O,–,–,–,·,–
Cc1cc[n+]2cc(-c3cccc([N+](=O)[O-])c3)c(-c3cccc([N+](=O)[O-])c3)cc2c1,–,–,–,–,–
CCC(C)(C)C1CCC2(CC1)NC(=S)N(c1ccccc1)N2 (stereo not given),·,–,·,·,·
O=C(Nc1ccc(Cl)cc1)N(Cc1nc2ccccc2c(=O)[nH]1)Cc1cccs1,–,–,85,–,–
CC(C)(C)c1ccc(S(=O)(=O)Nc2cccc(C3OCCCO3)c2)cc1,–,–,86.1,–,–
Cc1cc(NC(=O)CN2C(=O)NC3(CCCCC3C)C2=O)no1 (stereo not given),–,–,58.1,–,–
CN(C)C(=O)CSc1cccc2cccnc12,+,–,100.4,–,–
COc1ccc(OC)c(C2C(C(=O)Nc3nc4ccccc4s3)=C(C)NC3=C2C(=O)CCC3)c1 (stereo not given),–,–,98,·,–
COCCOc1nc2c(c(=O)n(C)c(=O)n2C)n1Cc1cccc(OC)c1,–,·,–,–,–
O=C(CSc1ccc(Cl)cc1)Nc1cccc(NC(=O)c2ccco2)c1,–,–,97,·,–
Clc1ccc(N2COC3c4cccc5cccc(c45)C32)cc1 (stereo not given),–,–,–,–,–
CC1CN(C(=O)c2ccccc2)c2ccccc2NC1=O (stereo not given),–,–,–,–,–
CCOC(=O)c1ccc(CSc2nnc(-c3ccncc3)n2N)cc1,–,3.8,–,–,–
COc1ccc(-c2csc(NC(=O)c3ccc(OCC(=O)N4CCOCC4)c(OC)c3)n2)cc1OC,–,–,71,–,–
O=C(/C=C/c1ccccc1)OCCCN=C1NS(=O)(=O)c2ccccc21,–,–,–,–,–
COc1cccc(C(=O)N/N=C(/CCC(=O)O)c2ccccc2)c1,–,–,–,–,–
Cc1ccc2c(c1)c1c3n2CCCN(Cc2ccccc2)C3CCC1 (stereo not given),–,–,–,·,81
COc1ccccc1/C=C/CN1CCN(Cc2ccc(C)o2)C(CCO)C1 (stereo not given),–,–,–,·,–
SMILES,Autophagy mod,Ins promoter up,Lmaj promast,Insulin prom inh,WT yeast gro inh
O=C(c1cc2ccccc2c(=O)o1)N1CCc2ccccc2C1,–,–,–,–,–
CC(=O)Nc1ccc(C(=O)CSc2cc(C)c3cccc(C)c3n2)cc1,–,–,50.7,–,–
COc1ccc(Cl)cc1C(=O)Nc1ccc(CN2CCCCC2)cc1,–,–,98,·,–
Cc1sc(NC(=O)c2ccco2)c(CN2CCN(Cc3ccccc3)CC2)c1C,–,–,–,·,–
COc1ccc(-c2[nH]ncc2/C=N/NC(=O)c2cccc([N+](=O)[O-])c2)cc1OC,–,·,–,–,–
Cc1ccccc1/C=C/c1cc[n+](C)cc1,–,–,–,–,–
Cc1sc2nc(CN3CCOCC3)nc(NS(=O)(=O)c3ccccc3)c2c1C,–,–,–,–,–
CCN(CC)c1cccc(OC2=NS(=O)(=O)c3ccccc32)c1,–,–,80.1,·,–
CC1=NN(c2nc(-c3ccc(C)cc3)cs2)C(=O)C1N=Nc1ccc(C(N)=O)cc1 (stereo not given),–,–,–,–,–
COc1ccc(-c2noc(C3CCCN(C(=O)c4ccccc4OC)C3)n2)cc1OC (stereo not given),–,–,–,–,–
CCOc1ccc2oc(C(=O)NC(C)(C)CC)c(C)c2c1,–,–,–,–,–
O=C(CN1C(=O)NC2(CCCCCCC2)C1=O)NC1CCCc2ccccc21 (stereo not given),–,–,–,·,–
